Test results taken from the supplement of paper PMC4466140.

Target: AgAbp1
Test: SPOT peptide array binding signal intensity (averaged, normalized) (arbitrary units (background-subtracted, floor 0; scale differs between SH3 domains)); higher = stronger binding of the SH3 domain to the peptide
Description: (§1)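 GST-tagged SH3 domains from S. cerevisiae (Sc), A. gossypii (Ag), C. albicans (Ca) and S. pombe (Sp) were incubated at 10 ug/ml overnight at 4 C on cellulose SPOT membranes carrying 292 synthetic 15-mer peptides mined from the S. cerevisiae proteome (cysteines replaced by serines). Binding was detected with anti-GST antibody, HRP secondary and chemiluminescence, quantified with Genespotter, and reported as normalized spot intensities averaged over biological replicates.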

Binder	SPOT peptide array binding signal intensity
LKVTPGRRAPTISKI	22

Target: AgBbc1
Test: as above
Description: as §1

Binder	SPOT peptide array binding signal intensity
LKVTPGRRAPTISKI	41

Target: AgBem1-D1
Test: as above
Description: as §1

Binder	SPOT peptide array binding signal intensity
LKVTPGRRAPTISKI	63.5

Target: AgBzz1-D1
Test: as above
Description: as §1

Binder	SPOT peptide array binding signal intensity
LKVTPGRRAPTISKI	81

Target: AgBzz1-D2
Test: as above
Description: as §1

Binder	SPOT peptide array binding signal intensity
LKVTPGRRAPTISKI	24

Target: AgCyk3
Test: as above
Description: as §1

Binder	SPOT peptide array binding signal intensity
LKVTPGRRAPTISKI	3

Target: AgFus1
Test: as above
Description: as §1

Binder	SPOT peptide array binding signal intensity
LKVTPGRRAPTISKI	22

Target: AgHof1
Test: as above
Description: as §1

Binder	SPOT peptide array binding signal intensity
LKVTPGRRAPTISKI	15

Target: AgHse1
Test: as above
Description: as §1

Binder	SPOT peptide array binding signal intensity
LKVTPGRRAPTISKI	18.5

Target: AgLsb1
Test: as above
Description: as §1

Binder	SPOT peptide array binding signal intensity
LKVTPGRRAPTISKI	≤ 0

Target: AgLsb4
Test: as above
Description: as §1

Binder	SPOT peptide array binding signal intensity
LKVTPGRRAPTISKI	≤ 0

Target: AgMyo5
Test: as above
Description: as §1

Binder	SPOT peptide array binding signal intensity
LKVTPGRRAPTISKI	5.5

Target: AgNbp2
Test: as above
Description: as §1

Binder	SPOT peptide array binding signal intensity
LKVTPGRRAPTISKI	1920

Target: AgRvs167
Test: as above
Description: as §1

Binder	SPOT peptide array binding signal intensity
LKVTPGRRAPTISKI	1.17

Target: AgSho1
Test: as above
Description: as §1

Binder	SPOT peptide array binding signal intensity
LKVTPGRRAPTISKI	≤ 0

Target: AgSla1-D1-D2
Test: as above
Description: as §1

Binder	SPOT peptide array binding signal intensity
LKVTPGRRAPTISKI	7.5

Target: AgSla1-D3
Test: as above
Description: as §1

Binder	SPOT peptide array binding signal intensity
LKVTPGRRAPTISKI	1

Target: CaAbp1-D1
Test: as above
Description: as §1

Binder	SPOT peptide array binding signal intensity
LKVTPGRRAPTISKI	435

Target: CaAbp1-D2
Test: as above
Description: as §1

Binder	SPOT peptide array binding signal intensity
LKVTPGRRAPTISKI	160

Target: CaBbc1
Test: as above
Description: as §1

Binder	SPOT peptide array binding signal intensity
LKVTPGRRAPTISKI	247

Target: CaBem1-D1
Test: as above
Description: as §1

Binder	SPOT peptide array binding signal intensity
LKVTPGRRAPTISKI	5

Target: CaBzz1-D1
Test: as above
Description: as §1

Binder	SPOT peptide array binding signal intensity
LKVTPGRRAPTISKI	154

Target: CaBzz1-D2
Test: as above
Description: as §1

Binder	SPOT peptide array binding signal intensity
LKVTPGRRAPTISKI	148

Target: CaCyk3
Test: as above
Description: as §1

Binder	SPOT peptide array binding signal intensity
LKVTPGRRAPTISKI	18

Target: CaFus1
Test: as above
Description: as §1

Binder	SPOT peptide array binding signal intensity
LKVTPGRRAPTISKI	≤ 0

Target: CaHof1
Test: as above
Description: as §1

Binder	SPOT peptide array binding signal intensity
LKVTPGRRAPTISKI	0.5

Target: CaHse1
Test: as above
Description: as §1

Binder	SPOT peptide array binding signal intensity
LKVTPGRRAPTISKI	0.5

Target: CaLsb1
Test: as above
Description: as §1

Binder	SPOT peptide array binding signal intensity
LKVTPGRRAPTISKI	≤ 0

Target: CaLsb4
Test: as above
Description: as §1

Binder	SPOT peptide array binding signal intensity
LKVTPGRRAPTISKI	≤ 0

Target: CaMyo5
Test: as above
Description: as §1

Binder	SPOT peptide array binding signal intensity
LKVTPGRRAPTISKI	6.25

Target: CaNbp2
Test: as above
Description: as §1

Binder	SPOT peptide array binding signal intensity
LKVTPGRRAPTISKI	2720

Target: CaRvs167
Test: as above
Description: as §1

Binder	SPOT peptide array binding signal intensity
LKVTPGRRAPTISKI	1.5

Target: CaRvs167-3
Test: as above
Description: as §1

Binder	SPOT peptide array binding signal intensity
LKVTPGRRAPTISKI	27.5

Target: CaSho1
Test: as above
Description: as §1

Binder	SPOT peptide array binding signal intensity
LKVTPGRRAPTISKI	15.5

Target: CaSla1-D1-D2
Test: as above
Description: as §1

Binder	SPOT peptide array binding signal intensity
LKVTPGRRAPTISKI	56

Target: CaSla1-D3
Test: as above
Description: as §1

Binder	SPOT peptide array binding signal intensity
LKVTPGRRAPTISKI	1.5

Target: ScAbp1
Test: as above
Description: as §1

Binder	SPOT peptide array binding signal intensity
LKVTPGRRAPTISKI	21

Target: ScBbc1
Test: as above
Description: as §1

Binder	SPOT peptide array binding signal intensity
LKVTPGRRAPTISKI	1.75

Target: ScBem1-D1
Test: as above
Description: as §1

Binder	SPOT peptide array binding signal intensity
LKVTPGRRAPTISKI	9

Target: ScBzz1-D1
Test: as above
Description: as §1

Binder	SPOT peptide array binding signal intensity
LKVTPGRRAPTISKI	26

Target: ScBzz1-D2
Test: as above
Description: as §1

Binder	SPOT peptide array binding signal intensity
LKVTPGRRAPTISKI	5.5

Target: ScCyk3
Test: as above
Description: as §1

Binder	SPOT peptide array binding signal intensity
LKVTPGRRAPTISKI	10

Target: ScFus1
Test: as above
Description: as §1

Binder	SPOT peptide array binding signal intensity
LKVTPGRRAPTISKI	0.5

Target: ScHof1
Test: as above
Description: as §1

Binder	SPOT peptide array binding signal intensity
LKVTPGRRAPTISKI	≤ 0

Target: ScHse1
Test: as above
Description: as §1

Binder	SPOT peptide array binding signal intensity
LKVTPGRRAPTISKI	99

Target: ScLsb1
Test: as above
Description: as §1

Binder	SPOT peptide array binding signal intensity
LKVTPGRRAPTISKI	≤ 0

Target: ScLsb2
Test: as above
Description: as §1

Binder	SPOT peptide array binding signal intensity
LKVTPGRRAPTISKI	3

Target: ScLsb3
Test: as above
Description: as §1

Binder	SPOT peptide array binding signal intensity
LKVTPGRRAPTISKI	21.5

Target: ScLsb4
Test: as above
Description: as §1

Binder	SPOT peptide array binding signal intensity
LKVTPGRRAPTISKI	≤ 0

Target: ScMyo3
Test: as above
Description: as §1

Binder	SPOT peptide array binding signal intensity
LKVTPGRRAPTISKI	39.5

Target: ScMyo5
Test: as above
Description: as §1

Binder	SPOT peptide array binding signal intensity
LKVTPGRRAPTISKI	20.2

Target: ScNbp2
Test: as above
Description: as §1

Binder	SPOT peptide array binding signal intensity
LKVTPGRRAPTISKI	4490

Target: ScPex13
Test: as above
Description: as §1

Binder	SPOT peptide array binding signal intensity
LKVTPGRRAPTISKI	≤ 0

Target: ScRvs167
Test: as above
Description: as §1

Binder	SPOT peptide array binding signal intensity
LKVTPGRRAPTISKI	0.333

Target: ScSho1
Test: as above
Description: as §1

Binder	SPOT peptide array binding signal intensity
LKVTPGRRAPTISKI	33

Target: ScSla1-D1-D2
Test: as above
Description: as §1

Binder	SPOT peptide array binding signal intensity
LKVTPGRRAPTISKI	61.5

Target: ScSla1-D3
Test: as above
Description: as §1

Binder	SPOT peptide array binding signal intensity
LKVTPGRRAPTISKI	32.8

Target: SpAbp1-D1
Test: as above
Description: as §1

Binder	SPOT peptide array binding signal intensity
LKVTPGRRAPTISKI	170

Target: SpBbc1
Test: as above
Description: as §1

Binder	SPOT peptide array binding signal intensity
LKVTPGRRAPTISKI	1

Target: SpBzz1-D1
Test: as above
Description: as §1

Binder	SPOT peptide array binding signal intensity
LKVTPGRRAPTISKI	332

Target: SpBzz1-D2
Test: as above
Description: as §1

Binder	SPOT peptide array binding signal intensity
LKVTPGRRAPTISKI	1.25

Target: SpCyk3
Test: as above
Description: as §1

Binder	SPOT peptide array binding signal intensity
LKVTPGRRAPTISKI	1.5

Target: SpHof1
Test: as above
Description: as §1

Binder	SPOT peptide array binding signal intensity
LKVTPGRRAPTISKI	37.8

Target: SpHof1-2
Test: as above
Description: as §1

Binder	SPOT peptide array binding signal intensity
LKVTPGRRAPTISKI	0.5

Target: SpHof1-3
Test: as above
Description: as §1

Binder	SPOT peptide array binding signal intensity
LKVTPGRRAPTISKI	165

Target: SpHse1
Test: as above
Description: as §1

Binder	SPOT peptide array binding signal intensity
LKVTPGRRAPTISKI	67.8

Target: SpLsb1
Test: as above
Description: as §1

Binder	SPOT peptide array binding signal intensity
LKVTPGRRAPTISKI	≤ 0

Target: SpLsb4
Test: as above
Description: as §1

Binder	SPOT peptide array binding signal intensity
LKVTPGRRAPTISKI	30

Target: SpMyo1
Test: as above
Description: as §1

Binder	SPOT peptide array binding signal intensity
LKVTPGRRAPTISKI	352

Target: SpNbp2
Test: as above
Description: as §1

Binder	SPOT peptide array binding signal intensity
LKVTPGRRAPTISKI	8

Target: SpPex13
Test: as above
Description: as §1

Binder	SPOT peptide array binding signal intensity
LKVTPGRRAPTISKI	≤ 0

Target: SpRvs167
Test: as above
Description: as §1

Binder	SPOT peptide array binding signal intensity
LKVTPGRRAPTISKI	≤ 0

Target: SpSla1-D1-D2
Test: as above
Description: as §1

Binder	SPOT peptide array binding signal intensity
LKVTPGRRAPTISKI	4

Target: SpSla1-D3
Test: as above
Description: as §1

Binder	SPOT peptide array binding signal intensity
LKVTPGRRAPTISKI	≤ 0
